# Source: PubChem BioAssay AID2284348 (EPA ToxCast)
# Inconclusive results are not listed. Activity calls are given as the source filed them. How the source made its calls: active means hit-call score of the fitted dose curve at least 0.9, where 1 is the maximum; inconclusive means response in the unintended direction; inactive means score below 0.9.
# Test system: Japanese medaka Peroxisome Proliferator-activated Receptor alpha (PPARa), gene 100304458
# Assay: ATG_jmPPARa_EcoTox2: Attagene TRANS-FACTORIAL EcoTox-2 HepG2 Assay for Japanese medaka Peroxisome Proliferator-activated Receptor alpha (PPARa)
# Description: ATG_EcoTox2 is a cell-based, multiplexed assay created by modifying the existing Attagene TRANS-FACTORIAL system to include a panel of nuclear receptors from some or all the following species: human (Homo sapiens), african clawed frog (Xenopus laevis), rainbow trout (Oncorhynchus mykiss), japanese medaka (Oryzias latipes), and zebrafish (Danio rerio). The ECOTOX2-FACTORIAL format uses HepG2, a human liver cell line, with measurements taken at 24 hours after chemical dosing in a 24-well plate. ATG_jmPPARa_EcoTox2 is one of 29 assay components calculated in the ATG_EcoTox2 assay. It is designed to make measurements of mRNA induction, a form of inducible reporter, as detected with fluorescence intensity signals by Reverse transcription polymerase chain reaction (RT-PCR) and Capillary electrophoresis technology.The assay endpoint ATG_jmPPARa_EcoTox2 was analyzed in the positive analysis fitting direction relative to DMSO as the negative control and baseline of activity. Using a type of inducible reporter, measures of mRNA for gain-of-signal activity can be used to understand the reporter gene at the transcription factor-level as they relate to the gene PPARa. Furthermore, this assay endpoint can be referred to as a […], because this assay has produced multiple assay endpoints where this one serves a reporter gene function. To generalize the intended target to other relatable targets, this assay endpoint is annotated to the nuclear receptor intended target family, where the subfamily is non-steroidal.
# Human liver HepG2 cells are transiently transfected with multiple reporter transcription units (MRTUs) in 6-well plates using FuGene 6 reagent (Roche; 3 ml FuGene/1 mg DNA). The MRTU constructs are regulated by a cis-regulating element (promoter). Each RTU expresses a GAL4-UAS that regulates the transcription of a nearby target reporter gene sequence. A major difference between the CIS and TRANS system is that in CIS activities of endogenous TFs are measured, whereas the TRANS assay evaluates changes in activities of exogenous, chimeric NR-Gal4 proteins. […] At the end of 24 hour incubation, total RNA was isolated using TriZol reagent (Invitrogen). The isolated RNA is then reverse-transcribed using oligo(dT) primer and Mo-MLV reverse transcriptase (Invitrogen) with DNAse I (Ambion) treatment for 30 min. The one-tenth of the produced cDNA was amplified by PCR using Taq DNA polymerase (Invitrogen) and two reporter sequence-specific primers. […] The fragments were purified using Qiaquick PCR columns (Qiagen), analyzed on an ABI 3130xL genetic analyzer (Applied Biosystems) with peak positions identified by using a set of X-rhodamine (ROX)-labeled MapMarker1000 molecular weight standards (BioVentures). […]
SMILES,AC50,outcome
O=C(O)C(F)(F)C(F)(F)C(F)(F)C(F)(F)C(F)(F)C(F)(F)C(F)(F)F,75 µM (active),–
[Cl][Sn]([c]1ccccc1)([c]1ccccc1)[c]1ccccc1,0.473 µM (active),–
O=S(=O)(O)C(F)(F)C(F)(F)C(F)(F)C(F)(F)C(F)(F)C(F)(F)F,–,inactive
CCCCOCN(C(=O)CCl)c1c(CC)cccc1CC,50 µM (active),–
